Potency and affinity values are given separately. Calls of active or inactive are those of the source. No rule for the calls is given here.

A short description of the assay: CCR5-tropic HIV-1 fusion blockers – cell-based, CCR5-tropic Env, dose response (AID 2279). The note with it: CCR5-tropic HIV-1 Env, reporter read-out; series mostly up to 50 µM; inhibition: at the top concentration.
The term inhibition denotes the relative decrease from the control value, in per cent. On to `O=C(O)c1ccc(-c2ccc(/C=C3\NC(=O)N(Cc4ccc(Cl)cc4)C3=O)o2)cc1Cl`, for which the “inhibition” value is -0.7% (inactive).

In the case of `CCS(=O)(=O)C1=NN2C(=N)/C(=C\c3ccc(OCCOc4cccc(OC)c4)c(OC)c3)C(=O)N=C2S1`, the “inhibition” value was 6.77% (inactive).

For the molecule `O=C(CCCN1C(=O)/C(=C/c2cccs2)SC1=S)Nc1ccc(O)c(C(=O)O)c1`, the “inhibition” value was -8.17% (inactive).

`O=C(O)C1Nc2c(cccc2C(F)(F)F)C2C=CCC12` (centres undefined): the “inhibition” value is 9.45% (inactive).

In the case of `COc1ccc(NS(=O)(=O)c2ccc3c(c2)[C@H]2C=CC[C@H]2[C@@H](c2ccc(C(=O)O)cc2)N3)cc1`, the “inhibition” value is 10% (inactive).

In the case of `CCOc1cc(/C=C2\C(=N)N3N=C(S(C)(=O)=O)SC3=NC2=O)ccc1OCCOc1cccc(OC)c1`, the “inhibition” value is 5.44% (inactive).

Regarding `O=C(O)c1cccc(N/N=C/c2cc(Br)cc(Br)c2O)c1`, the “inhibition” value is 11.8% [at 25 µM] (inactive).

For `O=C(O)c1cccc2c(-c3ccccc3)c(-c3ccccc3)[nH]c12`, the “inhibition” value was 13% (inactive).

Turning to `CC(C)S(=O)(=O)C1=NSC2=NC(=O)/C(=C\c3ccc(-c4cccc(C(=O)O)c4)o3)C(=N)N21`, the “inhibition” value was 1.16% (inactive).

Take `CCc1nnc(NS(=O)(=O)c2ccc(NC(=S)NC(=O)/C=C/c3ccc(C(C)C)cc3)cc2)s1`: the “inhibition” value is 37.6% (inactive).

With `COc1cc(/C=C2/C(=O)NN(c3ccc(Cl)cc3)C2=O)ccc1OC(=O)c1ccco1`, the “inhibition” value was 0.91% (inactive).

As to `Cc1ccccc1C(=O)Nc1cccc(C(=O)N/N=C/c2cc(Cl)cc([N+](=O)[O-])c2O)c1`, the “inhibition” value is 39.4% (inactive).

`CC(C)CS(=O)(=O)C1=NSC2=NC(=O)/C(=C\c3ccc(OC(=O)c4ccco4)cc3)C(=N)N21`: the “inhibition” value is -4.18% (inactive).

For `CCOc1cc(/C=N/NC(=O)c2ccc(-c3csc(Nc4ccc(C)cc4)n3)cc2)ccc1OCC(=O)O`, the “inhibition” value is -30.4% (inactive).

(Values after PubChem BioAssay AID2279 (Southern Research Specialized Biocontainment Screening …, 2010).)
